# Records with an inconclusive call do not appear. Active and inactive are the calls of the source. Unless noted, how the calls were made is not given here.
# Tests used:
# [1] = qHTS profiling of the MIPE4 collection as inhibitors of Plasmodium falciparum (3D7) proliferation (AID 743344);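 further: scaled between DMSO vehicle wells and 0.29 µM artemisinin as full inhibition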; conditions: P. falciparum 3D7 in erythrocytes, SYBR Green DNA fluorescence, 72 h; at 28.5 µM unless noted
# How it was run: (§1)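 Erythrocytes infected with P. falciparum (0.3% parasitemia, 2.5% hematocrit) incubated with compounds 72 h at 37 C, 5% CO2. Lysis with saponin/Triton buffer containing SYBR Green I, overnight at room temperature in the dark; DNA fluorescence (485/535 nm) normalised to 0.29 uM artemisinin and DMSO.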
# [2] = qHTS profiling of the MIPE4 collection as inhibitors of Plasmodium falciparum (DD2) proliferation (AID 743345); conditions: P. falciparum Dd2 in erythrocytes, SYBR Green DNA, 72 h; at 28.5 µM unless noted
# How it was run: as §1
# [3] = qHTS profiling of the MIPE4 collection as inhibitors of Plasmodium falciparum (DD2) proliferation (Rep 2) (AID 743346); conditions: P. falciparum Dd2 in erythrocytes, SYBR Green DNA, 72 h; at 28.5 µM unless noted
# How it was run: as §1
# [4] = qHTS profiling of the MIPE4 collection as inhibitors of Plasmodium falciparum (HB3) proliferation (AID 743347);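 further: plate controls were DMSO vehicle wells for no effect and artemisinin wells for full effect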; conditions: P. falciparum HB3 in erythrocytes, SYBR Green DNA, 72 h; at 28.5 µM unless noted
# How it was run: as §1
# [5] = High-throughput drug toxicity screening in the BPDCN cell line Gen2.2 (AID 1224824); conditions: Gen2.2 BPDCN cells; at 45.8 µM (top of the series) unless noted;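 further: cells exposed to compounds for 48 h before reading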
# How it was run: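 Gen2.2 cells, 500 per well in phenol red-free RPMI with 10% FBS, exposed to compounds 48 h at 37 C, 5% CO2; viability by CellTiter-Glo luminescence. Percent activity scaled to DMSO (100%) and 9.2 uM bortezomib final (0%).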
# [6] = High-throughput drug toxicity screening in the BPDCN cell line Cal-1 (AID 1224825); conditions: Cal-1 BPDCN cell viability, qHTS; at 45.8 µM (top of the series) unless noted
# How it was run: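 Exponentially growing Cal-1 cells, 500 per well in phenol red-free RPMI with 10% FBS, were exposed to compounds for 48 h at 37 °C, 5% CO2. Viability was read by CellTiter-Glo luminescence and normalised to DMSO (100%) and 9.2 uM bortezomib (0%).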
# [7] = qHTS assay for measurement of the activity of small molecule inhibitors on Zika virus induced Caspase-3 activity in human astrocytoma cells (AID 1224859; active means well fitted curve in the direction sought with a large enough effect; an effect the other way counts as inactive or inconclusive;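 further: plate controls were ZIKV-infected untreated cells for no effect and uninfected cells for full effect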)
# How it was run: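 Percent inhibition of virus-induced caspase-3/7 signal is calculated against uninfected and ZIKV-infected control cells. Cells are SNB-19, infected at 2 FFU/cell for 6 h after 1 h compound exposure.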
# [8] = qHTS Assay for Identifying Gametocytocidal Compounds (AID 743244; active means well fitted curve in the direction sought with a large enough effect; an effect the other way counts as inactive or inconclusive;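 further: on the % scale 0 is the no-effect control and ±100 the full control effect; actives lower the fluorescent signal which means gametocytes are killed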); conditions: P. falciparum 3D7 stage III-V gametocytes, alamarBlue, 72 h; max response: stronger effect = lower value
# How it was run: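 3D7 gametocytes, stages III–V, 20,000/well; cpd 72 h, 37 °C/5% CO2; + alamarBlue 24 h; fluor. Ex 525/Em 598.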
# [9] = qHTS profiling for inhibitors of Plasmodium falciparum (3D7) proliferation (AID 743322);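 further: infected erythrocytes exposed to compound for 72 h before lysis; 100% = DMSO vehicle wells and 0% = 0.29 µM artemisinin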; conditions: P. falciparum 3D7 proliferation; at 28.7 µM (top of the series) unless noted
# How it was run: as §1
# [10] = qHTS profiling for inhibitors of Plasmodium falciparum (DD2) proliferation (AID 743323); conditions: lower = more inhibition; at 28.7 µM (top of the series) unless noted
# How it was run: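 Parasite proliferation measured via DNA-dye fluorescence, as uninfected erythrocytes lack DNA. Cultures at 0.3% parasitemia and 2.5% hematocrit incubated 72 h with compound; signal scaled between vehicle and 0.29 uM artemisinin wells.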
# [11] = qHTS profiling for inhibitors of Plasmodium falciparum (HB3) proliferation (AID 743324; active means well fitted curve in the direction sought with a large enough effect; an effect the other way counts as inactive or inconclusive;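 further: 100% = DMSO vehicle wells and 0% = artemisinin-treated control wells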); conditions: Plasmodium falciparum HB3 blood-stage proliferation; at 28.7 µM (top of the series) unless noted
# How it was run: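 P. falciparum HB3 grown in erythrocytes (0.3% parasitemia, 2.5% hematocrit final) with compound for 72 h at 37 C, 5% CO2. Parasite DNA detected by SYBR Green after saponin/triton lysis overnight; normalized to 0.29 uM artemisinin and DMSO.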
# [12] = qHTS assay for measurement of the activity of small molecule inhibitors on Zika virus induced Caspase-3 activity in human iPSC derived neural progenitor cells (hNPCs) (AID 1224857; active means well fitted curve in the direction sought with a large enough effect; an effect the other way counts as inactive or inconclusive; further: % of control where 0% means no effect; nearly all actives have a fitted effect of over 65% in size)
# How it was run: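 Cells were plated at 350 per well and grown 16 to 20 hours. Compound pretreatment lasted one hour, after which ZIKV (2 FFU/cell) was added for 6 hours. Percent inhibition was normalized between uninfected and infected controls.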
Structure (SMILES),"parasite growth, % of DMSO control [1]","parasite growth remaining, % of DMSO control (lower = more inhibition) [2]","parasite growth, % of control (lower = inhibition) [3]","growth, % of control [4]","cell viability, % of control (lower = more cytotoxic) [5]",viability (% of control) [6],Potency [7],max response [8],remaining parasite growth % (stronger effect = lower value) [9] [%],"activity, percent of control [10] [%]","remaining proliferation (% of control), lower = more inhibition [11] [%]",Potency [12]
CN[C@H]1[C@@H](O[C@@H]2[C@H](O[C@@H]3[C@@H](O)[C@@H](O)[C@@H](N=C(N)N)[C@@H](O)[C@@H]3N=C(N)N)O[C@H](C)[C@@]2(O)C=O)O[C@@H](CO)[C@@H](O)[C@H]1O,99% [at 9.64 µM],94.4% [at 9.64 µM],87.4% [at 9.64 µM],89.1% [at 9.64 µM],122% [at 15.3 µM],118% [at 15.3 µM],inactive,,,,,
O=C1Nc2ccc(I)cc2C1=Cc1cc(Br)c(O)c(Br)c1,,30.6%,32.9%,17.7%,562%,106%,inactive,,,,,
Cc1ccccc1-n1c(Cn2nc(-c3cccc(O)c3)c3c(N)ncnc32)nc2cccc(C)c2c1=O,6.67%,8.31%,15%,9.11%,5.88%,10.5%,inactive,,,,,
Cc1cc2c(cc1C1(c3ccc(C(=O)O)cn3)CC1)C(C)(C)CCC2(C)C,58.3%,95.5%,77.6%,78.5%,529%,121%,inactive,8.43% (inactive),101,97.2,94.8,
Cc1cccc(-c2[nH]c(C(C)(C)C)nc2-c2ccc3c(c2)OCO3)n1,,19.7%,10.1%,8.33%,235%,17.9%,,,,,,
Cc1cc(-c2ncc(CC(=O)Nc3ccc(-c4cnccn4)cn3)cc2C)ccn1,36.5%,87.9%,71.8%,52.1%,267%,97%,inactive,,,,,
CN(C)c1nc(Cc2ccc(NC(=O)c3ccc(C(F)(F)F)cc3)cc2)nc(N(C)C)c1CC(=O)O,88.9%,90.9%,75.7%,95.1%,204%,132%,inactive,,,,,
CCN(CCO)CCCOc1ccc2c(Nc3cc(CC(=O)Nc4cccc(F)c4)[nH]n3)ncnc2c1,9.18%,11.6%,17.8%,6.77%,90.4%,15.3%,inactive,,,,,
COc1ccc(-c2ccc3ncc4c(c3c2)n(-c2ccc(N3CCNCC3)c(C(F)(F)F)c2)c(=O)n4C)cn1,,6.37%,9.13%,3.39%,0.968%,0.939%,,,,,,
COc1cc(CNC(=O)CCCCC=CC(C)C)ccc1O,,,,,145%,27.5%,inactive,,,,,
NC(=O)c1ccc(N(C(N)=O)c2c(F)cccc2F)nc1-c1ccc(F)cc1F,79.5%,104%,59.1%,78.7%,215%,92.1%,inactive,15.2% (inactive),84.7,83.3,85.6,
O=C1CCCC(=O)C1C(=O)c1ccc(C(F)(F)F)cc1[N+](=O)[O-],90.1%,103%,114%,93.4%,124%,101%,inactive,,,,,
CC(C)(OCc1nn(Cc2ccccc2)c2ccccc12)C(=O)O,95.1%,101%,96.9%,104%,148%,109%,inactive,,,,,
CC=C(C(=CC)c1ccc(O)cc1)c1ccc(O)cc1,61.7%,94.2%,67.7%,70.1%,43.4%,26.7%,inactive,,,,,
CC[C@H]1OC(=O)[C@H](C)[C@@H](O[C@H]2C[C@@](C)(OC)[C@@H](O)[C@H](C)O2)[C@H](C)[C@@H](O[C@@H]2O[C@H](C)C[C@H](N(C)C)[C@H]2O)[C@](C)(O)C[C@H](C)C(=NOCOCCOC)[C@H](C)[C@@H](O)[C@]1(C)O,53.1%,,47.3%,,129%,113%,inactive,,,,,
CCC[C@H](Nc1nc(-c2ccc(NC(=O)NCC)c(OC)c2)ncc1C)c1cccnc1,,,20.1%,4.28%,9.57%,4.63%,,,,,,inactive
C=C[C@@H]1CN2CCC1C[C@@H]2C(O)c1ccnc2ccc(OC)cc12 (some centres undefined),,9.53%,12%,3.29%,130%,86%,inactive,,2.76,2.53,2.91,
OC[C@H]1O[C@@H](OCCc2ccc(O)cc2)[C@H](O)[C@@H](O)[C@H]1O,97.9%,103%,131%,104%,106%,96.6%,inactive,,,,,
CN1C(=O)C(Cc2c[nH]c3ccccc23)NC1=S (centres undefined),338%,99%,123%,245%,,106%,inactive,15.9% (inactive),109,91.5,73.5,inactive
CCNC(=O)[C@H]1O[C@@H](n2cnc3c(N)nc(NCCc4ccc(CCC(=O)O)cc4)nc32)[C@H](O)[C@H]1O,93.9%,110%,116%,99.8%,96.2%,129%,inactive,,,,,
Cc1csc(-c2nnc(Nc3ccc(Oc4ncccc4-c4ccnc(N)n4)cc3)c3ccccc23)c1,38.3%,81.1%,47.8%,26.8%,24.7%,13.3%,inactive,10.6% (inactive),93.3,85.6,51.2,
Cc1cc(CS(=O)(=O)c2ccccc2)cc(OCc2ccc(CN3CCC[C@H]3CO)cc2)c1,33.1%,30.3%,18.8%,66.2%,318%,76.3%,inactive,,,,,

# From PubChem BioAssay (NCATS)
